# Results from PubChem BioAssay AID1159580 (chemical genetic matrix, 2015).
# Among all 5,500 compounds or so, about 2,000 (36%) were called active. About 18% were inconclusive and are not listed. The list shows a part of the results. A number with no mark means an inactive call. Cut-off read from the data, not from the text of the source: active = normalized growth mostly below about 0.91 (no sharp cut-off); inconclusive = no clear call, values can overlap the other calls; inactive = mostly above about 0.92.
# Assay: chemical genetic growth profiling, strain panel (AID 1159580);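 note: tested at 20 µM; growth read once vehicle control cultures reached saturation at 30 °C; 1 = growth at the plate median or of vehicle wells; lower values mean less growth of the strain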
# Settings: growth OD
compound,measurement,setting,value
O=C1C=C(O)c2ccccc2C1=O,normalized growth,"S. cerevisiae deletion strains, locus YJR043C, strain POL32, hits give low values",1.01
same,normalized growth,"S. cerevisiae deletion strains, locus YJR066W, strain TOR1, hits give low values",0.825 (active)
same,normalized growth,"S. cerevisiae deletion strains, locus YKL009W, strain mrt4, hits give low values",1.04
same,normalized growth,"S. cerevisiae deletion strains, locus YKL068W, hits give low values",0.942
same,normalized growth,"S. cerevisiae deletion strains, locus YKL085W, strain MDH1 (second series), hits give low values",0.947
same,normalized growth,"S. cerevisiae deletion strains, locus YKL085W, strain MDH1, hits give low values",0.947
same,normalized growth,"S. cerevisiae deletion strains, locus YKL160W, strain elf1, hits give low values",0.912
same,normalized growth,"S. cerevisiae deletion strains, locus YKR001C, strain vps1, hits give low values",0.9
same,normalized growth,"S. cerevisiae deletion strains, locus YKR026C, strain gcn3, hits give low values",0.919 (active)
same,normalized growth,"S. cerevisiae deletion strains, locus YKR091W, strain srl3, hits give low values",0.961
same,normalized growth,"S. cerevisiae deletion strains, locus YLL001W, strain dnm1, hits give low values",0.937
same,normalized growth,"S. cerevisiae deletion strains, locus YLL026W, hits give low values",0.952
same,normalized growth,"S. cerevisiae deletion strains, locus YLL041C, strain sdh2, hits give low values",0.939
same,normalized growth,"S. cerevisiae deletion strains, locus YLR027C, strain aat2, hits give low values",0.935
same,normalized growth,"S. cerevisiae deletion strains, locus YLR039C, strain RIC1, hits give low values",0.71
same,normalized growth,"S. cerevisiae deletion strains, locus YLR058C, strain SHM2, hits give low values",0.949
same,normalized growth,"S. cerevisiae deletion strains, locus YLR102C, strain apc9, hits give low values",0.982
same,normalized growth,"S. cerevisiae deletion strains, locus YLR113W, strain HOG1, hits give low values",0.867
same,normalized growth,"S. cerevisiae deletion strains, locus YLR221C, strain rsa3, hits give low values",0.925
same,normalized growth,"S. cerevisiae deletion strains, locus YLR258W, strain gsy2, hits give low values",0.944
same,normalized growth,"S. cerevisiae deletion strains, locus YLR262C, strain YPT6 (second series), hits give low values",0.738 (active)
same,normalized growth,"S. cerevisiae deletion strains, locus YLR262C, strain YPT6, hits give low values",0.82
same,normalized growth,"S. cerevisiae deletion strains, locus YLR268W, strain sec22, hits give low values",0.923
same,normalized growth,"S. cerevisiae deletion strains, locus YLR320W, strain mms22, hits give low values",0.949
same,normalized growth,"S. cerevisiae deletion strains, locus YLR330W, strain CHS5, hits give low values",0.959
same,normalized growth,"S. cerevisiae deletion strains, locus YLR342W, strain FKS1 (second series), hits give low values",1.04
same,normalized growth,"S. cerevisiae deletion strains, locus YLR342W, strain FKS1, hits give low values",0.948
same,normalized growth,"S. cerevisiae deletion strains, locus YLR357W, strain rsc2, hits give low values",0.932
same,normalized growth,"S. cerevisiae deletion strains, locus YLR370C, strain arc18, hits give low values",0.941
same,normalized growth,"S. cerevisiae deletion strains, locus YLR371W, strain rom2, hits give low values",0.966
same,normalized growth,"S. cerevisiae deletion strains, locus YLR384C, strain iki3, hits give low values",0.971
same,normalized growth,"S. cerevisiae deletion strains, locus YLR418C, strain cdc73, hits give low values",0.894
same,normalized growth,"S. cerevisiae deletion strains, locus YML016C, strain PPZ1, hits give low values",0.956
same,normalized growth,"S. cerevisiae deletion strains, locus YML032C, strain rad52, hits give low values",0.907
same,normalized growth,"S. cerevisiae deletion strains, locus YML120C, strain ndi1, hits give low values",0.93
same,normalized growth,"S. cerevisiae deletion strains, locus YML124C, strain tub3, hits give low values",0.964
same,normalized growth,"S. cerevisiae deletion strains, locus YMR058W, strain fet3, hits give low values",0.872 (active)
same,normalized growth,"S. cerevisiae deletion strains, locus YMR078C, strain ctf18, hits give low values",0.989
same,normalized growth,"S. cerevisiae deletion strains, locus YMR125W, strain sto1, hits give low values",0.954
same,normalized growth,"S. cerevisiae deletion strains, locus YMR129W, hits give low values",0.937
same,normalized growth,"S. cerevisiae deletion strains, locus YMR205C, strain PFK2, hits give low values",0.994
same,normalized growth,"S. cerevisiae deletion strains, locus YMR223W, strain ubp8, hits give low values",0.944
same,normalized growth,"S. cerevisiae deletion strains, locus YMR231W, strain pep5, hits give low values",0.919 (active)
same,normalized growth,"S. cerevisiae deletion strains, locus YMR307W, strain GAS1, hits give low values",0.863
same,normalized growth,"S. cerevisiae deletion strains, locus YNL067W, strain RPL9B, hits give low values",0.966
same,normalized growth,"S. cerevisiae deletion strains, locus YNL071W, strain lat1, hits give low values",0.945
same,normalized growth,"S. cerevisiae deletion strains, locus YNL128W, strain TEP1, hits give low values",0.974
same,normalized growth,"S. cerevisiae deletion strains, locus YNL183C, strain NPR1, hits give low values",0.884
same,normalized growth,"S. cerevisiae deletion strains, locus YNL209W, strain ssb2, hits give low values",0.941
same,normalized growth,"S. cerevisiae deletion strains, locus YNL233W, strain BNI4, hits give low values",0.978
same,normalized growth,"S. cerevisiae deletion strains, locus YNL248C, strain rpa49, hits give low values",0.951
same,normalized growth,"S. cerevisiae deletion strains, locus YNL250W, strain rad50, hits give low values",0.953
same,normalized growth,"S. cerevisiae deletion strains, locus YNL271C, strain bni1, hits give low values",0.941
same,normalized growth,"S. cerevisiae deletion strains, locus YNL298W, strain CLA4, hits give low values",0.968
same,normalized growth,"S. cerevisiae deletion strains, locus YNL307C, strain MCK1, hits give low values",0.968
same,normalized growth,"S. cerevisiae deletion strains, locus YNL322C, strain KRE1 (second series), hits give low values",0.944
same,normalized growth,"S. cerevisiae deletion strains, locus YNL322C, strain KRE1, hits give low values",0.971
same,normalized growth,"S. cerevisiae deletion strains, locus YNR049C, strain mso1, hits give low values",0.958
same,normalized growth,"S. cerevisiae deletion strains, locus YNR052C, strain pop2, hits give low values",0.941
same,normalized growth,"S. cerevisiae deletion strains, locus YOL006C, strain TOP1, hits give low values",0.865
same,normalized growth,"S. cerevisiae deletion strains, locus YOL012C, strain htz1",0.668
same,normalized growth,"S. cerevisiae deletion strains, locus YOL147C, strain pex11, hits give low values",0.955
same,normalized growth,"S. cerevisiae deletion strains, locus YOR001W, strain rrp6, hits give low values",0.931
same,normalized growth,"S. cerevisiae deletion strains, locus YOR061W, strain CKA2, hits give low values",0.979
same,normalized growth,"S. cerevisiae deletion strains, locus YOR069W, strain VPS5, hits give low values",0.971
same,normalized growth,"S. cerevisiae deletion strains, locus YOR070C, strain gyp1, hits give low values",0.956
same,normalized growth,"S. cerevisiae deletion strains, locus YOR080W, strain dia2, hits give low values",0.951
same,normalized growth,"S. cerevisiae deletion strains, locus YOR083W, strain WHI5, hits give low values",0.904
same,normalized growth,"S. cerevisiae deletion strains, locus YOR106W, strain vam3, hits give low values",0.863 (active)
same,normalized growth,"S. cerevisiae deletion strains, locus YOR136W, strain idh2, hits give low values",0.952
same,normalized growth,"S. cerevisiae deletion strains, locus YOR144C, strain elg1, hits give low values",0.966
same,normalized growth,"S. cerevisiae deletion strains, locus YOR184W, strain ser1, hits give low values",0.918
same,normalized growth,"S. cerevisiae deletion strains, locus YOR231W, strain MKK1, hits give low values",0.797 (active)
same,normalized growth,"S. cerevisiae deletion strains, locus YOR265W, strain rbl2, hits give low values",0.944
same,normalized growth,"S. cerevisiae deletion strains, locus YOR270C, strain vph1, hits give low values",0.846
same,normalized growth,"S. cerevisiae deletion strains, locus YOR290C, strain snf2, hits give low values",0.902
same,normalized growth,"S. cerevisiae deletion strains, locus YOR316C, strain cot1, hits give low values",0.98
same,normalized growth,"S. cerevisiae deletion strains, locus YPL051W, strain arl3, hits give low values",0.873 (active)
same,normalized growth,"S. cerevisiae deletion strains, locus YPL078C, strain atp4, hits give low values",0.897
same,normalized growth,"S. cerevisiae deletion strains, locus YPL106C, strain sse1, hits give low values",0.866
same,normalized growth,"S. cerevisiae deletion strains, locus YPL240C, strain hsp82, hits give low values",0.918 (active)
same,normalized growth,"S. cerevisiae deletion strains, locus YPL241C, strain CIN2, hits give low values",0.967
same,normalized growth,"S. cerevisiae deletion strains, locus YPL256C, strain CLN2, hits give low values",0.818 (active)
same,normalized growth,"S. cerevisiae deletion strains, locus YPR119W, strain clb2, hits give low values",0.966
same,normalized growth,"S. cerevisiae deletion strains, locus YPR141C, strain kar3, hits give low values",0.948
same,normalized growth,"S. cerevisiae deletion strains, locus YPR163C, strain tif3, hits give low values",0.995
same,normalized growth,"S. cerevisiae deletion strains, locus YPR167C, strain met16, hits give low values",0.956
same,normalized growth,"S. cerevisiae deletion strains, strain wtn01, hits give low values",0.967
same,normalized growth,"S. cerevisiae strains, strain wild type, hits give low values",0.978
